POLB inh: blocks human DNA polymerase beta activity; P06746; Pol beta primer extension/strand displacement, fluorescence kinetic; Potency, µM (titrated, usually from 114 µM), for inactives: top-dose activity change, negative = inhibition, usual class: inhibitors; 340,000 tested, 1.3% active; also: % is scaled to controls: 0 for no effect and ±100 for the full control effect
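Curves were derived by four-parameter Hill fits of normalized qHTS data. The kinetic fluorescent primer-extension read was taken at 0 and 10 min after 50 nM substrate, following a 15 min room-temperature preincubation of 10 nM enzyme with compounds.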
Pol kappa inh: DNA polymerase kappa (human) inhibition | Q9UBT6 | purified Pol kappa, fluorescent DNA synthesis assay, 10 min | Potency, µM (doses to about 107 µM), for inactives: top-dose activity, negative = inhibition, usual class: inhibitors | 400,000 tested, 0.53% active | AID 588579; also: % is scaled to controls: 0 for no effect and ±100 for the full control effect
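Readout: fluorescence, taken kinetically at 0 and 10 min. Conditions: 10 nM Pol kappa, 15 min RT compound preincubation, 50 nM substrate final. Controls: enzyme-free buffer wells.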
POLH inh: blocks human DNA polymerase eta activity; 390,000 tested, 1.2% active; Potency, µM (titrated, usually from 114 µM), for the others: at the top dose activity change, negative = inhibition, actives largely listed as inhibitors; Q9Y253; recombinant Pol eta, fluorescent DNA replication assay; also: % is scaled to controls: 0 for no effect and ±100 for the full control effect
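Pol eta at 10 nM preincubated with compounds 15 min at room temperature; reaction started with fluorescent substrate (50 nM final) and read kinetically at 0 and 10 min.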
WRN inhibitor: inhibitors of human WRN helicase. Q14191. WRN helicase unwinding, fluorescent forked duplex, kinetic. Potency, µM (top dose mostly 114 µM), inactives show at the top dose activity change, negative = inhibition, most hits filed as inhibitors. 360,000 tested, 0.46% active. AID 651768; also: % is scaled to controls: 0 for no effect and ±100 for the full control effect; nearly all actives have a fitted effect of over 55% in size
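Fluorescence dequenching readout, ex 525 nm/em 598 nm, kinetic mode: forked duplex DNA (100 nM final) with adjacent fluorophore and quencher unwound by WRN (20 nM final) with 2 mM ATP. Compound preincubation 15 min, room temperature.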
FEN1 inhibitor: inhibitors of human flap endonuclease 1; Potency, µM (highest dose often 114 µM), for the others: top-dose activity change, negative = inhibition, most hits filed as inhibitors; AID 588795; Recombinant FEN1 flap cleavage, fluorescence, 15 min; 390,000 tested, 0.35% active; P39748; also: % is scaled to controls: 0 for no effect and ±100 for the full control effect; nearly all actives have a fitted effect of over 65% in size
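Compounds are tested as a concentration series against 10 nM FEN1; after a 15 min room-temperature preincubation, 50 nM substrate starts cleavage, with plate reads at 0 and 15 min. Normalized responses are fitted by a Hill equation.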
Pol iota inh: DNA polymerase iota (human) inhibition; Q9UNA4; Pol iota fluorescent replication assay, 10 min; Potency, µM (series often up to 115 µM), for inactives: at the top dose activity, negative = inhibition, actives largely listed as inhibitors; 390,000 tested, 1% active
Target sequence (Q9UNA4 whole entry, looked up): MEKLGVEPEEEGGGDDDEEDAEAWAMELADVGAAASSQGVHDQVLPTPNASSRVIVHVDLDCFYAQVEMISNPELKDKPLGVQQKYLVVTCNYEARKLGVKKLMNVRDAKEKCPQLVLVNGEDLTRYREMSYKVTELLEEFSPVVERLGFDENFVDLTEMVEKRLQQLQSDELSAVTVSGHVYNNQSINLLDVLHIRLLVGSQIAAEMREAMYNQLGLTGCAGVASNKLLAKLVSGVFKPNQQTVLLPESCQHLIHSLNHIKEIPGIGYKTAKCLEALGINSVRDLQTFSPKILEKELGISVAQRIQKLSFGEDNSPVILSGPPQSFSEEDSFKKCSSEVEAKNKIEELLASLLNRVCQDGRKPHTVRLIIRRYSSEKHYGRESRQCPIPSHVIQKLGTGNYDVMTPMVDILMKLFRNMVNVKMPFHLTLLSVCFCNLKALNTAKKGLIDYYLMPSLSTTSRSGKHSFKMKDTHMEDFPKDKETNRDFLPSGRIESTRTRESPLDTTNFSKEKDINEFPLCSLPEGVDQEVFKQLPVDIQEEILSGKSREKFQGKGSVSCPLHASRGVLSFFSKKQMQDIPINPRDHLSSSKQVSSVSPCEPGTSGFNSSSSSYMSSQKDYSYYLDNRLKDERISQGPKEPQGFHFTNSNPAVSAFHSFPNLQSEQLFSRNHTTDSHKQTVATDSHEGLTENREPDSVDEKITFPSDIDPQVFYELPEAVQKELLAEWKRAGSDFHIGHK
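Pol iota at 10 nM preincubated 15 min with compounds at room temperature; reaction started with fluorescent substrate, 50 nM final. Fluorescence read kinetically at 0 and 10 min; buffer-only wells as negative control.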
* hit, by the source's call; u = inconclusive; x = no result shown; [ ] = remark or other dose. This is a sample that favours compounds with a hit; in the whole collection about 2.4% have one here. Calls follow the shape of the dose curve; as a rule, active = well fitted curve in the direction sought with a large enough effect; inconclusive = small, poorly fitted or top-dose-only effect, or another doubt; inactive = no such curve, though single readings can be large; an effect the other way counts as inactive or inconclusive. Potency is read from the fitted curve at half-maximal effect.

SMILES | POLB inh | Pol kappa inh | POLH inh | WRN inhibitor | FEN1 inhibitor | Pol iota inh
O=C(O)c1cc([N+](=O)[O-])ccc1N1CCCCC1 | -0.3% | -12.7% | -12.6% | 0.3% | 8.8% | -1.6%
Cc1ccc(C(=O)c2c(N)c(C(=O)Nc3cccc(C(F)(F)F)c3)c3ccccn23)cc1 | 32.8% | 1.8% | x | x | 1.8% | 2.5%
O=c1c(-c2ccccc2)coc2cc(O)cc(O)c12 | x | 1.78µM* | x | x | x | x
COC(=O)Cc1cc(=O)oc2cc(OC)ccc12 | 14.7% | -8.1% | -10.7% | -1.2% | -1.0% | 7.0%
Cc1cccc(N2CCN(C(=O)C3CCN(S(=O)(=O)c4c(C)noc4/C=C/c4ccccc4F)CC3)CC2C)c1 (stereo not given) | -17.6% | 8.7%[60.1 µM] | -18.1% | x | 5.9% | -4.1%
CN(C)c1ccc(C=C2c3ccccc3-c3ccccc32)cc1 | x | -20.7% | x | x | -3.4% | 1.6%
Cc1ccc(NC(=O)Nc2nc3ccc(S(C)(=O)=O)cc3s2)cc1 | x | -2.7% | 79.4µM* | -5.6%[11.6 µM] | -1.6% | 23.3%
Nc1cc(=O)[nH]c(SCC(=O)N2N=C(c3ccc4ccccc4c3)CC2c2ccccc2)n1 (stereo not given) | 4.5% | -7.9% | u | -9.6% | -7.3% | 44.7µM*
O=c1[nH]c(SCc2ccccc2)ncc1S(=O)(=O)c1ccccc1 | x | -16.1% | x | x | 2.7% | 14.7%
COc1ccc(N2CCN(C(=O)C3CCN(S(=O)(=O)c4cccc5nonc45)CC3)CC2)cc1 | 6.7% | -10.5%[60.1 µM] | -12.2% | x | 9.6% | 15.0%
COc1ccc(CNC(=O)C[C@H]2C[C@H](C(=O)N3CCCCC3)[C@@]3(C)c4[nH]c5cc(-c6ccco6)ccc5c4CCN3C2=O)cc1OC | x | u | -15.5% | -1.1% | u | 39.8µM*
Oc1c(/C=N/c2ccccn2)sc2ccccc12 | 22.4µM* | -14.7% | -16.8% | -7.6% | -20.0% | 18.2%
COc1ccc(-c2cc(C(=O)N3CCCCCC3)c3ccccc3n2)c(OC)c1 | 22.4µM* | -38.9% | u | -14.6% | -24.3% | 79.4µM*
O=C1/C(=C\c2ccco2)SC(=S)N1c1ccc(O)cc1 | 20µM* | -23.9% | -12.5% | -7.5% | -7.4% | u
O=c1c(O)c(-c2ccc(O)c(O)c2)oc2c(OC[C@@H]3O[C@@H](O)[C@@H](O)[C@H](O)[C@H]3O)c(O)cc(O)c12 | x | 0.316µM* | x | x | x | x
CC(=O)NC1=NN(C(C)=O)C(C)(c2ccc3ccccc3c2)S1 (stereo not given) | 1.1% | -4.9% | -19.4% | 5.5% | -4.5% | 10.6%
Cc1cc(C)n(CCc2nc(-c3cc4ccccc4o3)cs2)n1 | 2.5% | -11.8% | -24.0% | -19.7% | 0.8% | 24.3%
O=Cc1ccc(-c2nc3ccccc3s2)o1 | -21.8% | -11.8% | -6.6% | -16.3% | -17.9% | 28.6%
O=C1/C(=C/c2ccccc2O)SC(=S)N1Cc1cccnc1 | -0.2% | -4.2% | -19.8% | -2.6% | 12.7% | u
CCCCCCC[n+]1c(/C=C/c2ccc(N(C)C)cc2)sc2ccccc21 | x | 39.8µM* | x | x | 35.5µM* | 79.4µM*
COc1ncc2nc(-c3ccc(F)cc3)c(=O)n(Cc3cccs3)c2n1 | x | -2.5%[60.1 µM] | x | x | x | x
CCOc1cc(/C=C2\C(=O)N(c3nc(-c4ccc(Br)cc4)cs3)N=C2c2ccccc2)ccc1O | 10µM* | 79.4µM* | 10µM* | -35.3% | 50.1µM* | u
Cc1ccc(N(CC(=O)N2CC(=O)Nc3ccccc32)S(=O)(=O)c2ccc3c(c2)OCCO3)cc1 | -1.1% | -10.9% | -9.1% | -3.8%[11.6 µM] | -4.1% | 79.4µM*
CN(C)c1ncnc2ccc(-c3cccc(NS(C)(=O)=O)c3)cc12 | x | -1.2%[60.1 µM] | x | x | x | x
CCOC(=O)CN1C(=O)S/C(=C/c2ccco2)C1=O | -6.5% | -11.0% | -17.8% | -9.2% | 2.1% | 63.7%
Cc1cc(=O)oc2cc(OCC(=O)N3CCN(c4ccc(F)cc4)CC3)ccc12 | 19.8% | u | -6.9% | -3.9%[11.6 µM] | 4.4% | 39.8µM*
COc1cc(/C=N/NC(N)=S)ccc1OCC(=O)Nc1ccc(C)c(C)c1 | -1.2% | 4.6% | u | -18.8% | -1.4% | u
